According to PubChem BioAssay (NCATS):
Inconclusive results are not listed. Activity calls are given as the source filed them. Calls follow the shape of the dose curve; as a rule, active = well fitted curve in the direction sought with a large enough effect; inconclusive = small, poorly fitted or top-dose-only effect, or another doubt; inactive = no such curve, though single readings can be large; an effect the other way counts as inactive or inconclusive.

Key:
OV90 = experiment: Primary qHTS to identify gynecologic anti-cancer compounds using libraries of approved drugs and bioactive compounds (AID 1345084); details: Gynecologic cancer cell panel viability, ATPlite luminescence, 48 h; series mostly up to 57.5 µM; also: nearly all actives have a fitted effect of over 55% in size
Outline: (§1)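 Luminescence from the ATPlite ATP-monitoring reagent indicates viable cell number; lower signal means cytotoxicity. Cells received compound 16 h after seeding and were exposed for 48 h across five concentrations.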

PA-1 = experiment: as above; details: Gynecologic cancer cell panel viability, ATPlite luminescence, 48 h; series mostly up to 57.5 µM
Outline: as §1

SKOV3 = experiment: as above; details: Gynecologic cancer cell panel viability, ATPlite luminescence, 48 h; series mostly up to 57.5 µM
Outline: as §1

Tov-21-G = experiment: as above; details: Gynecologic cancer cell panel viability, ATPlite luminescence, 48 h; series mostly up to 57.5 µM
Outline: as §1

Tov112D = experiment: as above; details: Gynecologic cancer cell panel viability, ATPlite luminescence, 48 h; series mostly up to 57.5 µM
Outline: as §1

[1] = Drug repurposing screens with cells derived from glioblastoma tumor samples (AID 1345199); details: GBM patient neurospheres viability, ATP luminescence, 48 h; also: nearly all actives have a fitted effect of over 40% in size; also: potency is read from the fitted curve at half-maximal effect
Outline: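 Four patient lines of CD133+ GBM neurospheres were screened at several concentrations; hits were retested in those lines plus three slower-growing GBM lines, using 48-hour treatment and ATP-based viability.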
% is scaled to controls: 0 for no effect and ±100 for the full control effect.

Cc1cc(C)cc(NC(=O)Cc2ccc(OC(C)(C)C(=O)O)cc2)c1
inactive: Potency (OV90) | Potency (PA-1) | Potency (SKOV3) | Potency (Tov-21-G) | Potency (Tov112D)

CC1=C2C=C(CO)C(CO)CCC2(C)CCC1=O (centres undefined)
inactive: Potency (OV90) | Potency (PA-1) | Potency (SKOV3) | Potency (Tov-21-G) | Potency (Tov112D)

CCCCCCc1cccc(NC(=O)[C@H](N)CCP(=O)(O)O)c1
inactive: activity change, negative = cytotoxicity (OV90) 3.38% [at 11.6 µM] | activity change, negative = cytotoxicity (PA-1) 2.71% [at 11.6 µM] | activity change, negative = cytotoxicity (SKOV3) -0.133% [at 11.6 µM] | activity change, negative = cytotoxicity (Tov-21-G) -2.84% [at 11.6 µM] | activity change, negative = cytotoxicity (Tov112D) 3.09% [at 11.6 µM]

C[C@@H]1CC[C@H]2C(C)(C)[C@H](O)[C@H](O)C[C@]2(C)[C@@]12Cc1c(O)cc3c(c1O2)CNC3=O
inactive: Potency (OV90) | Potency (PA-1) | Potency (SKOV3) | Potency (Tov-21-G) | Potency (Tov112D)

O=C(NC[C@H](O)CN1CCc2ccccc2C1)c1cc(NC2COC2)ncn1
inactive: Potency (OV90) | Potency (PA-1) | Potency (SKOV3) | Potency (Tov-21-G) | Potency (Tov112D)

CC(C)c1ccc(CC(=O)N2CCC[C@@H](c3cccc(OC(C)(C)C(=O)O)c3)C2)cc1
inactive: Potency (OV90) | Potency (PA-1) | Potency (SKOV3) | Potency (Tov-21-G) | Potency (Tov112D)

CCOC(=O)c1ccc(N(C)c2csc(-c3ccccc3)n2)cc1
inactive: Potency (OV90) | Potency (PA-1) | Potency (SKOV3) | Potency (Tov-21-G) | Potency (Tov112D)

CCC/C=C/C(=O)O[C@H]1CC(C)(C)CC2[C@]13[C@H](O)O[C@@]21CCC2[C@@]4(C)CC[C@H](O[C@@H]5O[C@H](C(=O)O)[C@@H](O)[C@H](O[C@@H]6O[C@H](CO)[C@H](O)[C@H](O)[C@H]6O[C@@H]6O[C@@H](C)[C@H](O)[C@@H](O)[C@H]6O[C@@H]6OC[C@](O)(CO)[C@H]6O)[C@H]5O[C@@H]5O[C@H](CO)[C@H](O)[C@H](O)[C@H]5O)C(C)(C)C4CC[C@@]2(C)[C@]1(C)C[C@H]3OC(C)=O (some centres undefined)
inactive: activity change, negative = cytotoxicity (OV90) -0.93% [at 6.55 µM] | activity change, negative = cytotoxicity (PA-1) -0.307% [at 6.55 µM] | activity change, negative = cytotoxicity (SKOV3) 13% [at 6.55 µM] | activity change, negative = cytotoxicity (Tov-21-G) 0.0885% [at 6.55 µM] | activity change, negative = cytotoxicity (Tov112D) 1.84% [at 6.55 µM]

C=CC(C)(C)C1(CC2NC(=O)C3CCCN3C2=O)C(=O)Nc2cc3c(cc21)C=CC(C)(C)O3 (centres undefined)
inactive: Potency (OV90) | Potency (PA-1) | Potency (SKOV3) | Potency (Tov-21-G) | Potency (Tov112D)

CC(=O)N[C@H]1[C@H](O[C@H]2CC[C@@]3(C)C(CC[C@]4(C)C3CC=C3C5CC(C)(C)CC[C@]5(C(=O)O)[C@H](O[C@@H]5O[C@H](CO)[C@@H](O)[C@H](O)[C@H]5O)C[C@]34C)C2(C)C)O[C@H](CO[C@@H]2OC[C@H](O)[C@H](O)[C@H]2O[C@@H]2OC[C@@H](O)[C@H](O)[C@H]2O)[C@@H](O)[C@@H]1O (some centres undefined)
inactive: activity change, negative = cytotoxicity (OV90) -0.313% [at 11.6 µM] | activity change, negative = cytotoxicity (PA-1) -6.75% [at 11.6 µM] | activity change, negative = cytotoxicity (SKOV3) 13% [at 11.6 µM] | activity change, negative = cytotoxicity (Tov-21-G) 0.549% [at 11.6 µM] | activity change, negative = cytotoxicity (Tov112D) 6.55% [at 11.6 µM]

CC1CC(O)C2(C)C(C(=O)O)=CCCC2C1(C)CCc1ccoc1 (centres undefined)
inactive: Potency (OV90) | Potency (PA-1) | Potency (SKOV3) | Potency (Tov-21-G) | Potency (Tov112D)

O=C(/C=C/c1ccc(O)c(O)c1)OCc1ccccc1O[C@@H]1O[C@H](CO)[C@@H](O)[C@H](O)[C@H]1O
inactive: Potency (OV90) | Potency (PA-1) | Potency (SKOV3) | Potency (Tov-21-G) | Potency (Tov112D)

CC1(C)CCC(C)(C)c2cc([C@@H](O)C(=O)Nc3ccc(C(=O)O)cc3F)ccc21
inactive: Potency (OV90) | Potency (PA-1) | Potency (SKOV3) | Potency (Tov-21-G) | Potency (Tov112D)

COc1cc(C/C(=C/NC(C)=O)N(CC(=O)Cc2ccccc2)C(C)=O)cc2c1OCO2
inactive: Potency (OV90) | Potency (PA-1) | Potency (SKOV3) | Potency (Tov-21-G) | Potency (Tov112D)

CC(C)(O)C1=CCC23COC(C2)C(O)(C(=O)O)CCC13 (centres undefined)
inactive: Potency (OV90) | Potency (PA-1) | Potency (SKOV3) | Potency (Tov-21-G) | Potency (Tov112D)

CC1=CCC2C(C)(CO)CCCC2(CO)C1CO (centres undefined)
inactive: Potency (OV90) | Potency (PA-1) | Potency (SKOV3) | Potency (Tov-21-G) | Potency (Tov112D)

C/C(=C/CO)CC[C@@H]1[C@@]2(C)CCC[C@](C)(C(=O)O)C2CC[C@@]1(C)O (some centres undefined)
inactive: Potency (OV90) | Potency (PA-1) | Potency (SKOV3) | Potency (Tov-21-G) | Potency (Tov112D)

CC[C@H]1OC(=O)C[C@@H](O)[C@H](C)[C@@H](O[C@@H]2O[C@H](C)[C@@H](O)[C@H](N(C)C)[C@H]2O)[C@@H](CCN2C[C@H](C)C[C@H](C)C2)C[C@@H](C)C(=O)/C=C/C(C)=C/[C@@H]1CO[C@@H]1O[C@H](C)[C@@H](O)[C@@H](OC)[C@H]1OC
inactive: Potency (OV90) | Potency (PA-1) | Potency (SKOV3) | Potency (Tov-21-G) | Potency (Tov112D) | activity, negative = cell killing ([1]; at 45.9 µM (top of the series), tumour line B) -3.99% | activity, negative = cell killing ([1]; at 45.9 µM (top of the series), tumour line D) -15.7% | activity, negative = cell killing ([1]; at 46.1 µM (top of the series), tumour line C) -6.47%
active: Potency ([1]; tumour line A) 22.4 µM
